{
  "source": "the supplement of paper PMC11001985",
  "note": "Values without a mark were called inactive.",
  "data": [
    {"compound": "C#CCNC(=O)CCSSCCC(=O)NCCc1ccc(C=O)c(C=O)c1", "assay": "lysine labeling ratio R10:1 (500 µM / 50 µM probe), SILAC-ABPP in living cells; higher = lower intrinsic lysine reactivity toward the probe, active = 2 or less", "conditions": "HeLa; probe concentrations 500 vs 50 µM", "summary_of_the_method": "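Forward and reverse SILAC label swaps were used with living light and heavy HeLa cells in PBS at room temperature, which were given an alkyne-tagged, disulfide-linked lysine probe at 50 µM or 500 µM. R is the per-lysine filtered median high-probe/low-probe MS1 peptide ratio, with the median then taken across both swap directions. Values are limited to 20.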", "values": [
      {"target": "ENO1 (lysine site: K422) (UniProt P06733)", "sequence (P06733 whole entry)": "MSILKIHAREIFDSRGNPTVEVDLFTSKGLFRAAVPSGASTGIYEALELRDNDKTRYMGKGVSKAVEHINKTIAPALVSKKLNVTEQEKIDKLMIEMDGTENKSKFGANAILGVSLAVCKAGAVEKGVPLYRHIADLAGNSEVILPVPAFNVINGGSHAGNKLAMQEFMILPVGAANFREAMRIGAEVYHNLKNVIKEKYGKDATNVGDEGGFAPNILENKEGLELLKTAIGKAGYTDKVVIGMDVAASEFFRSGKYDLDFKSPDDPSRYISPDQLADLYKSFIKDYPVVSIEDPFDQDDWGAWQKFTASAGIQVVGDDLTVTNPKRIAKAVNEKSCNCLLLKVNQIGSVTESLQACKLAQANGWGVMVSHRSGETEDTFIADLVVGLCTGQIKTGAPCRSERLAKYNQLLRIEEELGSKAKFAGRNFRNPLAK", "lysine labeling ratio R10:1": 2.65},
      {"target": "MSN (lysine site: K501) (UniProt P26038)", "lysine labeling ratio R10:1": 5.08},
      {"target": "CPNE1 (lysine site: K73) (UniProt Q99829)", "lysine labeling ratio R10:1": 2.97},
      {"target": "FLNA (lysine site: K2133) (UniProt P21333)", "lysine labeling ratio R10:1": 2.27},
      {"target": "UniProt Q15149 (lysine site: K581)", "sequence (Q15149 whole entry)": "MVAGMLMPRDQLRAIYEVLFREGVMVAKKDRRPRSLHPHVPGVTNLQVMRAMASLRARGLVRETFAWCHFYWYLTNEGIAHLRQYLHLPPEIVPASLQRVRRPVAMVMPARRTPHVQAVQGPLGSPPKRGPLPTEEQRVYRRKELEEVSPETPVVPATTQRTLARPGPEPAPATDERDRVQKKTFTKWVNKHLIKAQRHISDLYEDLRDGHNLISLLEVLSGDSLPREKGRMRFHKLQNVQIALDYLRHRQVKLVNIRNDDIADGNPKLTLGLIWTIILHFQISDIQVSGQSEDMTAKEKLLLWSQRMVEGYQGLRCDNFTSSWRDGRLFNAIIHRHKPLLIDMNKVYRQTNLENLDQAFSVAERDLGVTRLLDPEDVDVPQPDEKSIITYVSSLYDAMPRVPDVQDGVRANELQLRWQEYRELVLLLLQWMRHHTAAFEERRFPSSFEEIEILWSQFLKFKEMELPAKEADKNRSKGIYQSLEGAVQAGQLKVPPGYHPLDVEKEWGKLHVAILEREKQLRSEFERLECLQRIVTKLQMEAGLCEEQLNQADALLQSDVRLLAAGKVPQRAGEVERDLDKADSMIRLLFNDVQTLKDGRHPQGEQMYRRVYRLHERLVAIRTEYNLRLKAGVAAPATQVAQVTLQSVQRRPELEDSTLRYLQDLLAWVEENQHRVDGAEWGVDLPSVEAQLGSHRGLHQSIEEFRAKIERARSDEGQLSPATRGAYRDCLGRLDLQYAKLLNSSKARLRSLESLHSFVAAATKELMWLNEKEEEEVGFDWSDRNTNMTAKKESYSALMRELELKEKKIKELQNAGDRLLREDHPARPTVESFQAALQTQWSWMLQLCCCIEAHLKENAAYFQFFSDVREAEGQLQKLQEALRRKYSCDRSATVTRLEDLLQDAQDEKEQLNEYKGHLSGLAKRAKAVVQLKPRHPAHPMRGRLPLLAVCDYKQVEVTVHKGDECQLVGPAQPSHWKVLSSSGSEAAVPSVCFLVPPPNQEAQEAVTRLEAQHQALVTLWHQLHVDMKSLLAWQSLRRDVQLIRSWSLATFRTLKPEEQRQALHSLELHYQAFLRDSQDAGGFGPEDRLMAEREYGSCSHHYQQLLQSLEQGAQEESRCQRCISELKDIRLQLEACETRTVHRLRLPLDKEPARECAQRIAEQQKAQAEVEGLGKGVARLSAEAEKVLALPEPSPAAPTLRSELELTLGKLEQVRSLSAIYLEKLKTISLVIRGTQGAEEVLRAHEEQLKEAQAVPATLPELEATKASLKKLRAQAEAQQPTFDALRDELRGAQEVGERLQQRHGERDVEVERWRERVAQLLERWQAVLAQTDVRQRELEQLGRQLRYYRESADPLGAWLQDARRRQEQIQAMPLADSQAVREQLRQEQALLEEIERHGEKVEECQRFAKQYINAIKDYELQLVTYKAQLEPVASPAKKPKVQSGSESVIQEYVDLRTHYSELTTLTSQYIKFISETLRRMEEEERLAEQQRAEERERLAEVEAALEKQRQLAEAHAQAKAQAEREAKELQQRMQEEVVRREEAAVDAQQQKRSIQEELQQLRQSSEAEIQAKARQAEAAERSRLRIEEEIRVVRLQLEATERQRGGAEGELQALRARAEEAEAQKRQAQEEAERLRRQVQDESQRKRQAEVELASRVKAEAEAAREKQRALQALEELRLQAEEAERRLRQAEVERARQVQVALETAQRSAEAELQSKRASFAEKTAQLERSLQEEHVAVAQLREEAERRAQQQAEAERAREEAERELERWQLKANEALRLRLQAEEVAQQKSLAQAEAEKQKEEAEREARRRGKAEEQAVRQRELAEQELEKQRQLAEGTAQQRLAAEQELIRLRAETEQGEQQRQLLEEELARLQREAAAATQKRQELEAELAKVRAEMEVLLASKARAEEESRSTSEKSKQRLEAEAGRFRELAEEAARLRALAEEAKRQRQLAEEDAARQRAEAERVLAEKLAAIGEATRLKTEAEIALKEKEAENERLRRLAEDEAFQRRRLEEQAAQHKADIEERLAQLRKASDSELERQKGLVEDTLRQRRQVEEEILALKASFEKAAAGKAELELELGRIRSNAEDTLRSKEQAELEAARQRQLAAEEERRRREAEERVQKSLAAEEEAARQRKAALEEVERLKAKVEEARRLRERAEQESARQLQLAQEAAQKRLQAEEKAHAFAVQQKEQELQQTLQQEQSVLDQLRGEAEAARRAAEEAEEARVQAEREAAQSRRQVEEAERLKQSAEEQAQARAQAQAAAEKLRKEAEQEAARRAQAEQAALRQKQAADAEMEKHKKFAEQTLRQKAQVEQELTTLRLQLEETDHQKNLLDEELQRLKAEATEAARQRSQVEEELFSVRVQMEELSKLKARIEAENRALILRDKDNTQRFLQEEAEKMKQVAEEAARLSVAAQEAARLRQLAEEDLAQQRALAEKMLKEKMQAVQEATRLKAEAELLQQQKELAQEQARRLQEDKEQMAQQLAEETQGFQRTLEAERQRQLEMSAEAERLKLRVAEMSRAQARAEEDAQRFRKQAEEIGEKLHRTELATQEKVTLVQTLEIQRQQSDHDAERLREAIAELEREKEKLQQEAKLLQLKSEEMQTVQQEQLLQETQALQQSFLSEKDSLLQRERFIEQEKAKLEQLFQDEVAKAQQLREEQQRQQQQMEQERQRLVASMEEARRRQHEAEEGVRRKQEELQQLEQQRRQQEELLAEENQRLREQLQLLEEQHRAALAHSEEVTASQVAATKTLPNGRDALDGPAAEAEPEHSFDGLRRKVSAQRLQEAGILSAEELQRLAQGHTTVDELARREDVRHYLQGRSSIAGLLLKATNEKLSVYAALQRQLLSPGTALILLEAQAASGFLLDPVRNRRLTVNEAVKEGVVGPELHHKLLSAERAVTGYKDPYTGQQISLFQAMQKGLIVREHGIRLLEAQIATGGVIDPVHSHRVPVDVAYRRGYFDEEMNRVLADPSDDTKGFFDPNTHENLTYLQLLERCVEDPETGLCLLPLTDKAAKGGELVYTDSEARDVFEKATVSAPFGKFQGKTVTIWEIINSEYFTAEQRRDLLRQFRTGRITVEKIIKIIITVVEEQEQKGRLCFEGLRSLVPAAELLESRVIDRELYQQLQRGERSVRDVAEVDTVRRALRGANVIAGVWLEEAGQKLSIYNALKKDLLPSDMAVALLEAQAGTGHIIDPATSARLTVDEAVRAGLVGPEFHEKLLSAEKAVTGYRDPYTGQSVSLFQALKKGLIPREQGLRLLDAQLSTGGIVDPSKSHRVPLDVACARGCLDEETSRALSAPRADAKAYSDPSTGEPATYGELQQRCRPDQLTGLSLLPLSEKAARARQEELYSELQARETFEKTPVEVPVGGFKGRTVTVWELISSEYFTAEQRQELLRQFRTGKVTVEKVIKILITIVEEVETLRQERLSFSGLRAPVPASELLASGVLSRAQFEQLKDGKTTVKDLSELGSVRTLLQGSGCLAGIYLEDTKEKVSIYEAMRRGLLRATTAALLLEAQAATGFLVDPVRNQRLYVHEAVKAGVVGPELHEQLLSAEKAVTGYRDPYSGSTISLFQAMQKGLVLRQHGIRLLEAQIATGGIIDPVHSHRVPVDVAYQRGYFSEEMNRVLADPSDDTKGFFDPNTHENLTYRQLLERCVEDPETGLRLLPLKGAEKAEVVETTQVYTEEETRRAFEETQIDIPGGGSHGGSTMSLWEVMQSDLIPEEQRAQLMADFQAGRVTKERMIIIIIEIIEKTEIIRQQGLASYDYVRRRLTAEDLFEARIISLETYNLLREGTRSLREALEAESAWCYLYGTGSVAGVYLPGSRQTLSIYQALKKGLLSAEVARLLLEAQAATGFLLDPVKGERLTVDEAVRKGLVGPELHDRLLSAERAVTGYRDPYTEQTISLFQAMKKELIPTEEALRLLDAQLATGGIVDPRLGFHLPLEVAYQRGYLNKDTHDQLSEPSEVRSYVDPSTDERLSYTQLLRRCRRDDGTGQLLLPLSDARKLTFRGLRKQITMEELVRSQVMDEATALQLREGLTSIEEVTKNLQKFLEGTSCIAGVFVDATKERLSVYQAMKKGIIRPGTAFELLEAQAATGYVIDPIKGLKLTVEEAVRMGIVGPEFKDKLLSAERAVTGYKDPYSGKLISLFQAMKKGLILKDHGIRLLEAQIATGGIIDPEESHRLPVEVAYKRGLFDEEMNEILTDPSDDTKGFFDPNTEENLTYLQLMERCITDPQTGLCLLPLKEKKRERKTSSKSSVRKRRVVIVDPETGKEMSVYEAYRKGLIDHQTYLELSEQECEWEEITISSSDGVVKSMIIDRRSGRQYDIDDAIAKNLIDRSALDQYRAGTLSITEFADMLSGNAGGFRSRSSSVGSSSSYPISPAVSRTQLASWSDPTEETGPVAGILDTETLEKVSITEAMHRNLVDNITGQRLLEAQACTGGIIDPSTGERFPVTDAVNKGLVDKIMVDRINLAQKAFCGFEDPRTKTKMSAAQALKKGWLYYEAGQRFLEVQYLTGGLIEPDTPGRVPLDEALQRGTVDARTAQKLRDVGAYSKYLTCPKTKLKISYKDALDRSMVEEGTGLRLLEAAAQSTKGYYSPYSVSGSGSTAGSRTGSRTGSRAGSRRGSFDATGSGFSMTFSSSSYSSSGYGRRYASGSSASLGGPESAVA", "lysine labeling ratio R10:1": 3.7},
      {"target": "FLNA (lysine site: K2473) (UniProt P21333)", "lysine labeling ratio R10:1": 3.58},
      {"target": "LRP1 (lysine site: K646) (UniProt Q07954)", "lysine labeling ratio R10:1": "1.92 (active)"},
      {"target": "HSPD1 (lysine site: K130) (UniProt P10809)", "lysine labeling ratio R10:1": 4.23},
      {"target": "PGK1 (lysine site: K30) (UniProt P00558)", "lysine labeling ratio R10:1": 2.54},
      {"target": "FN1 (lysine site: K249) (UniProt P02751)", "lysine labeling ratio R10:1": 2.7},
      {"target": "UniProt Q15149 (lysine site: K2903)", "lysine labeling ratio R10:1": 2.51},
      {"target": "UniProt Q16629 (lysine site: K70)", "lysine labeling ratio R10:1": "1.67 (active)"},
      {"target": "PSEN1 (lysine site: K109) (UniProt P49768)", "lysine labeling ratio R10:1": 2.61},
      {"target": "FLOT1 (lysine site: K54) (UniProt O75955)", "lysine labeling ratio R10:1": "0.737 (active)"},
      {"target": "LRP1 (lysine site: K458) (UniProt Q07954)", "lysine labeling ratio R10:1": 2.56},
      {"target": "PPA1 (lysine site: K176) (UniProt Q15181)", "lysine labeling ratio R10:1": "1.88 (active)"},
      {"target": "VCL (lysine site: K316) (UniProt P18206)", "lysine labeling ratio R10:1": "1.77 (active)"},
      {"target": "VCL (lysine site: K778) (UniProt P18206)", "lysine labeling ratio R10:1": "1.11 (active)"},
      {"target": "SPTAN1 (lysine site: K1856) (UniProt Q13813)", "lysine labeling ratio R10:1": 5.67},
      {"target": "CCT4 (lysine site: K21) (UniProt P50991)", "lysine labeling ratio R10:1": 3.58},
      {"target": "MYH9 (lysine site: K656) (UniProt P35579)", "lysine labeling ratio R10:1": 2.88},
      {"target": "GHITM (lysine site: K76) (UniProt Q9H3K2)", "lysine labeling ratio R10:1": 4.44},
      {"target": "UniProt Q15149 (lysine site: K4513)", "lysine labeling ratio R10:1": "1.42 (active)"},
      {"target": "DDX5 (lysine site: K56) (UniProt P17844)", "lysine labeling ratio R10:1": 2.69},
      {"target": "MSN (lysine site: K151) (UniProt P26038)", "lysine labeling ratio R10:1": 2.26},
      {"target": "CLTC (lysine site: K1264) (UniProt Q00610)", "lysine labeling ratio R10:1": "1.58 (active)"},
      {"target": "DDX23 (lysine site: K204) (UniProt Q9BUQ8)", "lysine labeling ratio R10:1": "0.85 (active)"},
      {"target": "LMO7 (lysine site: K305) (UniProt Q8WWI1)", "lysine labeling ratio R10:1": 3.84},
      {"target": "UniProt P16144 (lysine site: K46)", "lysine labeling ratio R10:1": 10.1},
      {"target": "SCARB2 (lysine site: K129) (UniProt Q14108)", "lysine labeling ratio R10:1": 5.93},
      {"target": "UniProt P62805 (lysine site: K13)", "lysine labeling ratio R10:1": 2.71},
      {"target": "CCT7 (lysine site: K250) (UniProt Q99832)", "lysine labeling ratio R10:1": "1.57 (active)"},
      {"target": "PPL (lysine site: K1339) (UniProt O60437)", "lysine labeling ratio R10:1": "1.34 (active)"},
      {"target": "NUCB2 (lysine site: K84) (UniProt P80303)", "lysine labeling ratio R10:1": "1.63 (active)"},
      {"target": "HNRNPM (lysine site: K698) (UniProt P52272)", "lysine labeling ratio R10:1": "0.67 (active)"},
      {"target": "CLU (lysine site: K322) (UniProt P10909)", "lysine labeling ratio R10:1": "1.38 (active)"},
      {"target": "UniProt Q15149 (lysine site: K4348)", "lysine labeling ratio R10:1": "1.12 (active)"},
      {"target": "HSPA9 (lysine site: K76) (UniProt P38646)", "lysine labeling ratio R10:1": 3.36},
      {"target": "JTB (lysine site: K94) (UniProt O76095)", "lysine labeling ratio R10:1": 5.2},
      {"target": "GNG12 (lysine site: K34) (UniProt Q9UBI6)", "lysine labeling ratio R10:1": 2.84}
    ]}
  ]
}
